The whole screen tested about 5,600 compounds, of which about 4,100 (73%) were called active. Roughly 4% stayed inconclusive and do not appear here. The set was probably picked from earlier hits. Not all results are given here. Values without a mark were called inactive.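 The calls were made as follows: active = mean replicate inhibition above about 95% and at least 55% of replicates individually reaching it (limit read from the data); inconclusive = only one of the two criteria is met; inactive = neither criterion is met.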

The nature of this experiment: T. cruzi intracellular proliferation inhibitors, confirmation, cell-based, NIH3T3 host, beta-gal parasite, luminescence, cherry-pick (AID 651739). The settings on record: T. cruzi beta-gal in NIH3T3, GalScreen luminescence, 90 h; at 8.35 µM; hits give high values.
Take `C[C@H]1CCCCO[C@@H](CN(C)C(=O)NC2CCCCC2)[C@@H](C)CN([C@@H](C)CO)C(=O)c2cc(NS(=O)(=O)c3ccc(Cl)cc3)ccc2O1`: the inhibition (usually the change of the read-out against control, counted positive when it falls) is 103% (active).

Consider `CN(C)CC#Cc1ccc([C@H]2[C@H]3CN(S(=O)(=O)c4ccccc4F)CCCCN3[C@H]2CO)cc1`, for which the inhibition was 83.2%.

Regarding `C[C@H](CO)N1C[C@H](C)[C@H](CN(C)C(=O)Nc2ccc(C(F)(F)F)cc2)OCCCC[C@H](C)Oc2ccc(NC(=O)C3CCCCC3)cc2C1=O`, the inhibition is 109% (active).

As to `Cc1ccc(-c2ccc([C@H]3[C@H](CO)N4CCCCN(Cc5cncnc5)C[C@@H]34)cc2)cc1`, the inhibition was 102% (active).

Take `C[C@@H]1CCCCO[C@H](CN(C)C(=O)Nc2cccc3ccccc23)[C@H](C)CN([C@H](C)CO)C(=O)c2cc(NS(=O)(=O)c3cccs3)ccc2O1`: the inhibition was 103% (active).

Regarding `COc1ccc(NC(=O)N(C)C[C@H]2OCCCC[C@H](C)Oc3ccc(NC(=O)Nc4ccc(C(F)(F)F)cc4)cc3C(=O)N([C@@H](C)CO)C[C@@H]2C)cc1`, the inhibition was 103% (active).

Regarding `C[C@H]1CN([C@@H](C)CO)C(=O)Cc2cc(NC(=O)Cc3cn(C)c4ccccc34)ccc2O[C@@H]1CN(C)Cc1ccc(C(F)(F)F)cc1`, the inhibition was 104% (active).

As to `COCC#Cc1ccc([C@@H]2[C@H](CO)N3CCCCN(C(=O)CN(C)C)C[C@@H]23)cc1`, the inhibition is 57.7%.

Turning to `COc1cccc(S(=O)(=O)N2CCCCN3[C@H](CO)[C@H](c4ccc(-c5ccncc5)cc4)[C@H]3C2)c1`, the inhibition is 110% (active).

On to `C[C@@H]1CN([C@H](C)CO)C(=O)c2cc(C#Cc3ccccn3)cnc2O[C@H]1CN(C)Cc1ccccc1`, for which the inhibition is 102% (active).

Take `Cc1ccc(-c2cnc3c(c2)C(=O)N([C@@H](C)CO)C[C@@H](C)[C@H](CN(C)Cc2ccccc2F)O3)cc1`: the inhibition was 102% (active).

Turning to `C[C@H](CO)N1C[C@H](C)[C@@H](CN(C)Cc2ccc(C(=O)Nc3ccccc3N)cc2)Oc2c(NC(=O)c3ccc(-c4nccs4)cc3)cccc2C1=O`, the inhibition was 99.3% (active).

Take `O=C(c1ccc(F)cc1)N1CCCCN2[C@H](C1)[C@@H](c1ccc(C#CC3(O)CCCC3)cc1)[C@@H]2CO`: the inhibition is 45.9%.

Take `C[C@@H]1CN([C@@H](C)CO)C(=O)c2cc(NC(=O)Nc3ccc(C(F)(F)F)cc3)ccc2O[C@@H](C)CCCCO[C@H]1CN(C)C(=O)c1ccccc1`: the inhibition was 105% (active).

Turning to `O=C(c1cccnc1)N1CCCCN2[C@@H](CO)[C@H](c3ccc(C#Cc4ccccc4)cc3)[C@@H]2C1`, the inhibition is 112% (active).

As to `CC(C)CC#Cc1cnc2c(c1)C(=O)N([C@@H](C)CO)C[C@@H](C)[C@H](CN(C)C(=O)Cc1ccncc1)O2`, the inhibition is 76.3%.

For `C[C@@H]1CN([C@H](C)CO)C(=O)c2cc(C#CC3CCCCC3)cnc2O[C@@H]1CN(C)C(=O)NC1CCCC1`, the inhibition is 103% (active).

As to `CCS(=O)(=O)N1CCCCN2[C@@H](CO)[C@@H](c3ccc(-c4ccccc4)cc3)[C@@H]2C1`, the inhibition is 102% (active).

For `Cc1ccc(S(=O)(=O)N2C[C@@H](O)COC[C@@H]3O[C@H](CC(=O)NCc4ccc(Cl)c(Cl)c4)CC[C@H]32)cc1`, the inhibition is 103% (active).

On to `CC(C)NC(=O)Nc1ccc2c(c1)C(=O)N([C@@H](C)CO)C[C@H](C)[C@H](CN(C)S(=O)(=O)c1ccc(Cl)cc1)OCCCC[C@H](C)O2`, for which the inhibition was 104% (active).

For `C/C=C/c1ccc([C@H]2[C@@H](CNC(C)C)N(c3nc(CC)cs3)[C@H]2CO)cc1`, the inhibition was 101% (active).

In the case of `O=S(=O)(c1ccccc1)N1CC[C@@H]2[C@@H](CO)Nc3ccc(C#Cc4cccc(F)c4)cc3[C@@H]21`, the inhibition is 100% (active).

As for `CCC(=O)N1CC[C@@H]2[C@@H](CO)N(C)c3ccc(-c4cccc(OC)c4)cc3[C@@H]21`, the inhibition is 99.1% (active).

Turning to `CS(=O)(=O)N1[C@@H](C#N)[C@H](c2ccc(C#CC3CCCCC3)cc2)[C@@H]1CO`, the inhibition was 103% (active).

`O=C(Nc1ccc2c(c1)[C@@H]1C[C@H](CC(=O)N3CCOCC3)O[C@@H](CO)[C@@H]1O2)c1ccc2c(c1)OCO2`: the inhibition was 13.5%.

Regarding `C[C@H]1CCCCO[C@H](CN(C)Cc2ccc(C(F)(F)F)cc2)[C@@H](C)CN([C@@H](C)CO)C(=O)c2cc(NC(=O)C3CCCCC3)ccc2O1`, the inhibition is 100% (active).

Take `CC(=O)N(C)C[C@H]1Oc2cc(C#CCN(C)C)ccc2S(=O)(=O)N([C@@H](C)CO)C[C@@H]1C`: the inhibition was 95.7% (active).

As for `Cc1ccc(S(=O)(=O)N(C)C[C@@H]2Oc3ncc(-c4cc5ccccc5o4)cc3C(=O)N([C@H](C)CO)C[C@@H]2C)cc1`, the inhibition is 105% (active).

For `C[C@H](CO)N1C[C@H](C)[C@@H](CN(C)S(=O)(=O)c2ccc(F)cc2)Oc2cc(C3=CCCC3)ccc2S1(=O)=O`, the inhibition is 94.1%.

Turning to `Cc1ccc(S(=O)(=O)Nc2ccc3c(c2)C(=O)N([C@@H](C)CO)C[C@@H](C)[C@H](CN(C)C(=O)Nc2cccc4ccccc24)OCCCC[C@H](C)O3)cc1`, the inhibition was 97.1% (active).

In the case of `OC[C@@H]1[C@H](c2ccc(C#Cc3ccccc3)cc2)[C@@H]2CN(Cc3cncnc3)CCCCN12`, the inhibition was 104% (active).

In the case of `C[C@H]1CN([C@@H](C)CO)C(=O)c2cc(NC(=O)Nc3ccc4c(c3)OCO4)ccc2O[C@@H]1CN(C)Cc1ccc(Oc2ccccc2)cc1`, the inhibition is 103% (active).

Turning to `C[C@@H]1CN([C@@H](C)CO)C(=O)c2cc(C#Cc3ccccc3)cnc2O[C@H]1CN(C)C(=O)c1ccccn1`, the inhibition is 101% (active).

On to `C[C@H](CO)N1C[C@H](C)[C@@H](CN(C)C(=O)Nc2cc(F)ccc2F)Oc2cc(C#CC3CC3)ccc2S1(=O)=O`, for which the inhibition is 108% (active).

As to `O=S(=O)(c1ccccc1)N1CC[C@@H]2[C@@H](CO)Nc3ccc(-c4ccccc4F)cc3[C@@H]21`, the inhibition is 103% (active).

For the molecule `COc1ccc(NC(=O)Nc2ccc3c(c2)C(=O)N([C@H](C)CO)C[C@@H](C)[C@H](CN(C)Cc2ccc(Cl)c(Cl)c2)OCCCC[C@@H](C)O3)cc1`, the inhibition was 98.8% (active).

Consider `COCCNC[C@@H]1[C@H](c2ccccc2)[C@H](CO)N1c1nc(C)c(C)s1`, for which the inhibition is 95.7% (active).

On to `CN1C(=O)c2cc(NC(=O)Nc3ccccc3F)ccc2OC[C@H]2O[C@H](CC(=O)NCc3ccc(-c4ccccc4)cc3)CC[C@H]21`, for which the inhibition is 108% (active).

As to `COc1ccc(S(=O)(=O)Nc2ccc3c(c2)C(=O)N([C@@H](C)CO)C[C@H](C)[C@H](CN(C)Cc2ccc(C(F)(F)F)cc2)O3)cc1`, the inhibition is 104% (active).

As for `CCN(C[C@H]1[C@H](c2ccccc2)[C@H](CO)N1C(=O)C1CC1)C(=O)NC1CCCC1`, the inhibition is -20.8%.

As to `C[C@@H]1CN([C@H](C)CO)C(=O)c2cc(NS(=O)(=O)c3ccc(Cl)cc3)ccc2O[C@@H](C)CCCCO[C@H]1CN(C)Cc1ccccc1`, the inhibition is 97.6% (active).

Take `COc1ccc(S(=O)(=O)N2CCCCN3[C@H](C2)[C@H](c2ccc(C#CCC(C)C)cc2)[C@@H]3CO)cc1`: the inhibition is 98.1% (active).

Turning to `C[C@@H]1CN([C@H](C)CO)S(=O)(=O)c2ccc(C#CCC3CCCC3)cc2O[C@H]1CN(C)C(=O)CC1CC1`, the inhibition is 97.4% (active).

Turning to `COc1ccc(C#Cc2ccc([C@@H]3[C@@H](CO)N4CCCCN(C(=O)c5ccncc5)C[C@@H]34)cc2)cc1`, the inhibition is 80.6%.

For the molecule `COc1cccc(S(=O)(=O)Nc2ccc3c(c2)[C@H]2C[C@H](CC(=O)NCc4ccc(Cl)cc4)O[C@H](CO)[C@H]2O3)c1`, the inhibition is 104% (active).

Consider `O=C(Nc1cc(Cl)cc(Cl)c1)N[C@H]1CC[C@@H](CCNS(=O)(=O)c2cccc(F)c2)O[C@H]1CO`, for which the inhibition was 113% (active).

`COc1ccc(CN(C)C[C@H]2Oc3ccc(NS(=O)(=O)c4ccc(Cl)cc4)cc3CC(=O)N([C@@H](C)CO)C[C@H]2C)cc1`: the inhibition is 100% (active).

On to `C[C@@H]1CN([C@H](C)CO)C(=O)c2cccc(NC(=O)NC3CCCCC3)c2O[C@H]1CN(C)Cc1ccc(C(F)(F)F)cc1`, for which the inhibition was 89.1%.

With `O=C(Nc1ccccc1)N1CCCCN2[C@H](CO)[C@@H](c3ccc(C#Cc4ccccn4)cc3)[C@H]2C1`, the inhibition was 90%.

As for `C[C@@H]1CN([C@H](C)CO)C(=O)c2cccc(NC(=O)c3cnccn3)c2O[C@@H]1CN(C)Cc1ccc(C(=O)Nc2ccccc2N)cc1`, the inhibition is 92.4%.

Regarding `Cc1cc(C(=O)Nc2cccc3c2O[C@@H](CN(C)Cc2ccc(C(=O)Nc4ccccc4N)cc2)[C@H](C)CN([C@@H](C)CO)C3=O)n(C)n1`, the inhibition was 105% (active).

In the case of `COc1ccc(S(=O)(=O)N(C)C[C@H]2OCCCC[C@H](C)Oc3ccc(NS(=O)(=O)c4ccc(F)cc4)cc3C(=O)N([C@@H](C)CO)C[C@@H]2C)cc1`, the inhibition is 106% (active).

Take `OC[C@H]1[C@H](c2ccc(-c3cccc(F)c3)cc2)[C@@H]2CN(Cc3cncnc3)CCCCN12`: the inhibition is 82.2%.

As to `CC(C)C#Cc1ccc2c(c1)O[C@H](CN(C)Cc1ccccc1)[C@H](C)CN([C@@H](C)CO)S2(=O)=O`, the inhibition was 105% (active).

On to `CNC[C@H]1OCCCC[C@@H](C)Oc2ccc(NS(C)(=O)=O)cc2C(=O)N([C@H](C)CO)C[C@H]1C`, for which the inhibition is -10.3%.

On to `C[C@@H]1CCCCO[C@@H](CN(C)Cc2ccccc2)[C@H](C)CN([C@H](C)CO)C(=O)c2cc(NC(=O)Nc3cccc4ccccc34)ccc2O1`, for which the inhibition is 96.4% (active).

On to `O=C(C1CCCC1)N1CCCCN2[C@@H](CO)[C@H](c3ccc(-c4cccc(F)c4)cc3)[C@@H]2C1`, for which the inhibition was 112% (active).

As to `O=C(c1ccncc1)N1CCCCN2[C@H](CO)[C@H](c3ccc(-c4ccccc4)cc3)[C@H]2C1`, the inhibition was 105% (active).

Consider `COc1ccccc1C#Cc1ccc([C@@H]2[C@H](CO)N3CCCCN(C(=O)C4CCCC4)C[C@@H]23)cc1`, for which the inhibition was 99.8% (active).

Turning to `CCCC#Cc1ccc2c(c1)O[C@H](CN(C)C(=O)CC)[C@@H](C)CN([C@H](C)CO)S2(=O)=O`, the inhibition was 99.3% (active).

On to `O=C(Nc1cccc(F)c1)N1CCCCN2[C@H](CO)[C@H](c3ccc(C#CC4CC4)cc3)[C@@H]2C1`, for which the inhibition was 109% (active).

Source of the values: PubChem BioAssay AID651739 (Broad Institute, 2012).
